In PubChem BioAssay (EPA / NIEHS):
Calls of active or inactive are those of the source. Rule for the calls: active = hit-call score of the fitted dose curve at least 0.9, where 1 is the maximum; inactive = score below 0.9.

Experiment: ATG_Ets_CIS: Attagene CIS-FACTORIAL HepG2 Assay for human Erythroblast Transformation Specific (ETS) (AID 2282941)
Settings: HepG2 ETS cis-reporter transcription, actives raise or lower the signal
Protocol: ATG_CIS is a cell-based, multiplexed-readout assay that uses HepG2, a human liver cell line, with measurements taken at 24 hours after chemical dosing in a 24-well plate.ATG_Ets_CIS is one of 52 assay component(s) measured or calculated from the ATG_CIS assay. It is designed to make measurements of mRNA induction, a form of inducible reporter, as detected with fluorescence intensity signals by Reverse transcription polymerase chain reaction (RT-PCR) and Capillary electrophoresis technology.Data from the assay component ATG_Ets_CIS was analyzed into 1 assay endpoint. This assay endpoint, ATG_Ets_CIS, was analyzed with bidirectional fitting relative to DMSO as the negative control and baseline of activity. Using a type of inducible reporter, measures of mRNA for gain or loss-of-signal activity can be used to understand the reporter gene at the transcription factor-level as they relate to the gene ETS1. Furthermore, this assay endpoint can be referred to as a primary readout, because this assay has produced multiple assay endpoints where this one serves a reporter gene function. To generalize the intended target to other relatable targets, this assay endpoint is annotated to the dna binding intended target family, where the subfamily is winged helix-turn-helix.
Human liver HepG2 cells are transiently transfected with multiple reporter transcription units (MRTUs) in 6-well plates using FuGene 6 reagent (Roche; 3 ml FuGene/1 mg DNA). The MRTU constructs are regulated by a cis-regulating element (promoter). […] A major difference between the CIS and TRANS system is that in CIS activities of endogenous TFs are measured, whereas the TRANS assay evaluates changes in activities of exogenous, chimeric NR-Gal4 proteins. […] At the end of 24 hour incubation, total RNA was isolated using TriZol reagent (Invitrogen). The isolated RNA is then reverse-transcribed using oligo(dT) primer and Mo-MLV reverse transcriptase (Invitrogen) with DNAse I (Ambion) treatment for 30 min. The one-tenth of the produced cDNA was amplified by PCR using Taq DNA polymerase (Invitrogen) and two reporter sequence-specific primers. The PCR products were fluorescently labeled by primer extension with 6-arboxyfluorescein (6-FAM) 5'-labeled reporter sequence-specific primer (2 min at 95 C, 20 s at 68 C and 10 min at 72 C) and these products were digested with 5U of HpaI (New England Biolabs) for 2h at 37 C. The fragments were purified using Qiaquick PCR columns (Qiagen), analyzed on an ABI 3130xL genetic analyzer (Applied Biosystems) with peak positions identified by using a set of X-rhodamine (ROX)-labeled MapMarker1000 molecular weight standards (BioVentures). The raw capillary electrophoresis data was processed using Attagraph software (Attagene).

Structure (SMILES) | outcome | AC50
CC1=NN(c2ccc(S(=O)(=O)O)cc2)C(=O)C1N=Nc1ccccc1 (stereo not given) | inactive | –
C/C=C/C=C/CCCCCCCO | inactive | –
N#CC1(N)CCCCC1 | inactive | –
O=C1CCCN1C1CCCCC1 | inactive | –
O=S(=O)(O)c1ccc(Nc2nc(Nc3ccc(C=Cc4ccc(Nc5nc(Nc6ccc(S(=O)(=O)O)cc6)nc(N(CCO)CCO)n5)cc4S(=O)(=O)O)c(S(=O)(=O)O)c3)nc(N(CCO)CCO)n2)cc1 | inactive | –
Cc1c(C(=O)c2c[nH]n(C)c2=O)ccc(S(C)(=O)=O)c1C1=NOCC1 | inactive | –
CC1(C)[C@@H]2CC[C@@]1(C)C(=O)C2 | inactive | –
CC(C)=CCl | inactive | –
c1ccc2cnccc2c1 | inactive | –
CC1CCC(=O)C1=O (stereo not given) | inactive | –
CCCCCCCCCCCCc1ccc(O)cc1 | inactive | –
CCCCCCCCCCCCCc1ccccc1 | inactive | –
Cc1c(Cl)cccc1Cl | inactive | –
CC1OC(=O)C(C)OC1=O (stereo not given) | inactive | –
O=C(O)c1ccc2c(c1)C(=O)OC2=O | inactive | –
CC1=CC=C(C(C)C)CC1 | inactive | –
Nc1ccc(C(=O)OCCCOC(=O)c2ccc(N)cc2)cc1 | inactive | –
Nc1ccnc(=O)[nH]1 | inactive | –
CCCCCCCOC(=O)c1ccc(O)cc1 | inactive | –
CC=CC(=O)OCC(C)C | inactive | –

Structure (SMILES) | outcome | AC50
CCCCC1CCC(=O)O1 (stereo not given) | inactive | –
CN1CCN(C)CC1 | inactive | –
CO[Si](CCCS)(OC)OC | inactive | –
CC(=O)CCC1=C(C)CCCC1(C)C | inactive | –
COC(=O)c1ccc(C(=O)OC)c(C(=O)OC)c1 | inactive | –
[Cl][Sc]([Cl])[Cl] | inactive | –
CCN1CN(CC)CN(CC)C1 | – | 175 µM (active)
CCCCOCC(C)O (stereo not given) | inactive | –
C=C1C[C@H]2[C@@H]3C=C(C)C4=CC(=O)CC[C@]4(C)[C@H]3CC[C@]2(C)[C@@]1(OC(C)=O)C(C)=O | inactive | –
CCC1(C)C(=O)N(Cl)C(=O)N1Cl (stereo not given) | inactive | –
CC(=O)CC(=O)Nc1ccccc1C | inactive | –
C=C(C)C(=O)OCC(O)COc1ccc(C(C)(C)c2ccc(OCC(O)COC(=O)C(=C)C)cc2)cc1 (stereo not given) | – | 100 µM (active)
CCOC(=O)OC(=O)OCC | inactive | –
C1CNCCN1 | inactive | –
C=C[Si](OCCOC)(OCCOC)OCCOC | inactive | –
CCCCC(CC)COS(=O)(=O)O (stereo not given) | inactive | –
CC(C)(CO)C(O)C(=O)NCCCO (stereo not given) | inactive | –
Nc1cccc(N)n1 | inactive | –
[Cl][Eu]([Cl])[Cl] | inactive | –
C=CC(=O)OCCCCCCCC(C)C | inactive | –
